Broadly, the inhibition is the relative decrease from the control value, in per cent.

In all, about 220,000 compounds went through this assay and about 910 (0.41%) were called active.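 Rule for the calls: active = primary inhibition above the hit cutoff, then over 50% inhibition at one or more dose response concentrations (cut at about 23% in these data, passing the limit was not always enough); inconclusive = conflicting primary data, or primary hits not chosen for dose response; inactive = low primary inhibition, or under 50% at every dose.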 Many of the other results were omitted from the sample, so actives are more common in it than they were. Potency and affinity values are given separately.

Data on 70 compounds can be found in PubChem BioAssay AID1445 (SRMLSC, 2008).

Sequence of Aminopeptidase N (Plasmodium falciparum (isolate 3D7)) (O96935 whole entry, looked up): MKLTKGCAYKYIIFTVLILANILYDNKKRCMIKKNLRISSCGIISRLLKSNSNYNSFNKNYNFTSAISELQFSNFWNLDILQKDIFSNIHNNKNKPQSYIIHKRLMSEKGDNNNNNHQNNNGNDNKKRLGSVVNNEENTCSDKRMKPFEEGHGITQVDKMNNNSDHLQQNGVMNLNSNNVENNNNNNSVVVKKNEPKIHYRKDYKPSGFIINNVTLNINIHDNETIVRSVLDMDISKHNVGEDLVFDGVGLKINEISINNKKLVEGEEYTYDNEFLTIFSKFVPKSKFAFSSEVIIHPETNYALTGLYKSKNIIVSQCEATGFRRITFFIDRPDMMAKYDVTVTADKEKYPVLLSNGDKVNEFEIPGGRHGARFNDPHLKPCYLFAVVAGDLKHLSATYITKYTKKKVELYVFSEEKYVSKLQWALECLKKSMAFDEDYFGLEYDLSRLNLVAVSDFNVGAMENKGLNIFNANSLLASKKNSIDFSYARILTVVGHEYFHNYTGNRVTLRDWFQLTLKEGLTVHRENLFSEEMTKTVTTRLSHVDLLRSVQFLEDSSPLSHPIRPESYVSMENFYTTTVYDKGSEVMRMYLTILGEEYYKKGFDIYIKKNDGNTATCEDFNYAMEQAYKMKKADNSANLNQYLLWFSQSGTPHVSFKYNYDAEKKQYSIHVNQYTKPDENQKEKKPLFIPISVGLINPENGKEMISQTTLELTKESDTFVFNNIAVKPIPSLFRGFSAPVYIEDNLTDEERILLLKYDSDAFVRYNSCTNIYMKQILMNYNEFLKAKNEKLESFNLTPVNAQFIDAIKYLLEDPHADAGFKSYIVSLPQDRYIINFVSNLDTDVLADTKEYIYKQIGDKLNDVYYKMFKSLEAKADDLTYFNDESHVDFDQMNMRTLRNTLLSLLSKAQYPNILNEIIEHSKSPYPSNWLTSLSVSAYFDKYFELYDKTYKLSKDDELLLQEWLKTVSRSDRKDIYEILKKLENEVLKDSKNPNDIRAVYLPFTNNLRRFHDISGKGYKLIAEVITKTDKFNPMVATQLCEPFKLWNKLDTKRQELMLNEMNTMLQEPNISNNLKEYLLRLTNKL

The assay has as its target Aminopeptidase N (Plasmodium falciparum (isolate 3D7)) (UniProt O96935). Put plainly: P. falciparum M1AAP inhibitors, biochemical, fluorogenic H-Leu-NHMec substrate, 1536-well (AID 1445).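 Note: plate controls were DMSO full reaction for no effect and no enzyme background for full effect.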 To be noted: recombinant M1AAP, H-Leu-NHMec fluorogenic kinetic assay; at 30 µM, active compounds read high unless noted.
Take `COCCCn1c(=N)c(C(=O)NCc2ccc3c(c2)OCO3)cc2c(=O)n3ccccc3nc21`: the inhibition is 4.69% (inactive).

For the compound `CC[C@@H]1CC=C[C@H]2[C@H]1C(=O)N(Cc1ccccc1)[C@H]2c1ccc(OC)c(Cl)c1`, the inhibition was 4.5% (inactive).

As for `CCCNc1ncccc1C(N)=O`, the inhibition was -1.06% (inactive).

For `CCOC(=O)c1cc(-c2cccc([N+](=O)[O-])c2)on1`, the inhibition is 7.98% (inactive).

In the case of `O=C(/C(=C/O)N=Nc1ccccc1)c1ccncc1`, the inhibition is 18.4% (inactive).

For `Cn1cc(/C=C2\SC(=S)N(NC(=O)c3ccccc3)C2=O)c2ccccc21`, the inhibition is 3.01% (inactive).

On to `Cc1noc(NC(=O)c2ccccc2C(F)(F)F)c1C#N`, for which the inhibition was -0.81% (inactive).

With `CCN(CC)Cc1c(O)c(Cl)cc2c3c(c(=O)oc12)CCCC3`, the inhibition was 9.62% (inactive).

With `Cc1ccc(-c2nnn(CC(=O)N(Cc3ccco3)C(C(=O)NC3CCCC3)c3cccs3)n2)o1` (stereo not given), the inhibition was 0.46% (inactive).

With `O=C1NC(=S)N/C1=C/c1cc([N+](=O)[O-])ccc1O`, the inhibition was 27.2% (active).

Consider `COC(=O)C1=C(C)NC(C)=C(C(=O)OC)C1c1ccc(-c2cccc([N+](=O)[O-])c2)o1`, for which the inhibition was 7.62% (inactive).

`CC1(C)Oc2ccc3ccc(=O)oc3c2/C(=C/N)C1=O`: the inhibition was 8.41% (inactive).

Regarding `CCn1c(C(=O)N2CCC(C(=O)NCc3cccs3)CC2)cc2sccc21`, the inhibition was 18.2% (inactive).

For the compound `O=C(CSc1nc2ccccc2nc1SCC(=O)N1CCOCC1)N1CCOCC1`, the inhibition is 6.36% (inactive).

With `O=C(CSc1nnc(Nc2ccccc2)s1)NCCN1C(=O)CSC1=O`, the inhibition was 0.85% (inactive).

Turning to `C/C(=N\NC(=O)c1ccc(Br)cc1)C1C(=O)c2ccccc2C1=O`, the inhibition is 39.9% (inactive).

As for `CSCCC1C(C#N)=C(N)Oc2n[nH]c(-c3cccs3)c21` (stereo not given), the inhibition is 23.8% (active).

For the compound `O=C(Nn1c(-c2ccccc2)nc2ccccc2c1=O)C1CCC1`, the inhibition is 8.13% (inactive).

As to `CCOc1ccc(/C=C2\SC(=S)N(Nc3ccccc3)C2=O)cc1OC`, the inhibition is 1.22% (inactive).

Turning to `CN(c1ccccc1C(=O)Nc1ccc(F)c(F)c1)S(C)(=O)=O`, the inhibition was 0.14% (inactive).

Turning to `CC1(C)CC(CCC(=O)NC(=S)Nc2ccccc2Cl)C(=O)O1` (stereo not given), the inhibition was 8.14% (inactive).

In the case of `COc1ccc(C2OC(=O)C(C)(C)C(=O)C2(C)C)cc1OC` (stereo not given), the inhibition was -0.38% (inactive).

In the case of `COc1ccc(C(=O)ON=C2CCN(c3ccc([N+](=O)[O-])cc3)CC2)cc1`, the inhibition is 4.56% (inactive).

In the case of `NC(=S)N/N=C/c1ccc(-c2ccc([N+](=O)[O-])cc2)o1`, the inhibition is -0.83% (inactive).

Regarding `CSc1cc(-c2ccc(Cl)cc2)[nH]c(=O)c1C#N`, the inhibition was 0.84% (inactive).

Take `COc1cccc(C(C(=O)NC2CCCC2)N(C(=O)c2ccco2)C2CC2)c1OC` (stereo not given): the inhibition is 11% (inactive).

For the compound `CN(C)CCNC(=O)CN1C(=O)COc2ccc(C(C)(C)C)cc21`, the inhibition is 0.77% (inactive).

Consider `N#CC1=C(N)OC2=C(C(=O)CCC2)[C@]12C(=O)N(CC(N)=O)c1ccccc12`, for which the inhibition is 9.16% (inactive).

Consider `CC(C)CNC(=O)C(=O)NN=C1CCCCCC1`, for which the inhibition is 2.51% (inactive).

`Cc1oc(C(=O)O)cc1COc1ccc2c3c(c(=O)oc2c1C)CCC3`: the inhibition is 7.51% (inactive).

`CCOC(=O)CSc1nc2cc(C(=O)NCc3ccco3)ccc2c(=O)n1-c1ccc(F)cc1`: the inhibition was 4.72% (inactive).

`Cc1ccc(C(=O)NC(=S)NCC2CCCO2)cc1Br` (stereo not given): the inhibition was 3.05% (inactive).

As for `O=C(CNC(=O)c1ccncc1)N/N=C/c1ccc(O)cc1O`, the inhibition is 3.55% (inactive).

As for `O=C(/C=C\c1ccccc1OC(=O)c1ccccc1F)c1cc2ccccc2o1`, the inhibition is 6.93% (inactive).

Regarding `O=C(Nc1ccc(-n2nncc2-c2ccco2)cc1)c1cccc(F)c1`, the inhibition was 1.93% (inactive).

For the compound `Cc1nn(-c2ccccc2)c(N)c1C1(O)C(=O)N(C)c2ccccc21` (stereo not given), the inhibition is 1.69% (inactive).

Turning to `O=C1N[C@@H](Cc2ccccc2)C(=O)N1CCN1CCOCC1`, the inhibition was -7.62% (inactive).

With `COc1ccc(NC(=O)NCc2ccco2)c(OC)c1`, the inhibition was 1.06% (inactive).

With `COc1cccc(/C=C2\SC(=S)N(C(C(=O)O)c3ccccc3)C2=O)c1OC` (stereo not given), the inhibition was 18.2% (inactive).

Take `Cc1ccc(/C=N/NC(=O)C(c2ccncc2)N2CCOCC2)cc1` (stereo not given): the inhibition was 2.18% (inactive).

Take `S=C(NCCCn1ccnc1)NC1CCCCC1`: the inhibition was 6.56% (inactive).

For the compound `Cc1ccc(C)c(NC2=NS(=O)(=O)c3ccccc32)c1`, the inhibition was 3.34% (inactive).

On to `CS(=O)(=O)N1CCCC(C(=O)c2cccc(Cl)c2)C1` (stereo not given), for which the inhibition was -1.4% (inactive).

On to `COC(=O)Nc1ccc(S(=O)(=O)N2CCCC(C(=O)Nc3cccnc3)C2)cc1` (stereo not given), for which the inhibition is -1.96% (inactive).

As for `COc1cccc(NC(=O)COc2ccccc2C(N)=O)c1`, the inhibition was -6.65% (inactive).

With `CC1(c2ccc(OC(F)F)cc2)NC(=O)N(CC(=O)Nc2ccc3c(c2)OCO3)C1=O` (stereo not given), the inhibition is 22.2% (inactive).

For the compound `COC(=O)N/N=C/c1cc([N+](=O)[O-])cc(Br)c1O`, the inhibition was 19.9% (inactive).

For `CCOC(=O)Cc1csc(NC(=O)CC(C)(C)CC(=O)O)n1`, the inhibition is -4.17% (inactive).

In the case of `NNC(=O)Cn1nc2n(c1=O)-c1ccccc1SC2`, the inhibition was -0.09% (inactive).

Consider `O=c1[nH]c(SCc2ccccc2Cl)nc2c1CCC2`, for which the inhibition is -1.92% (inactive).

For `NC(=S)Nc1nc2ccccc2[nH]c1=O`, the inhibition was 23.5% (active).

In the case of `COc1ccc(S(=O)(=O)n2nc(OC(=O)c3cccs3)cc2NC(=O)c2cccs2)cc1`, the inhibition is 3.59% (inactive).

Consider `Cc1ccc(NC(=O)N2CCN(S(=O)(=O)c3ccccc3)CC2)cc1`, for which the inhibition was -1.89% (inactive).

Regarding `COc1ccc(/C=C2/SC(=O)N(CCC(=O)Nc3ccccc3)C2=O)cc1OC`, the inhibition was -3.04% (inactive).

With `CCc1nn(C(C)C(=O)NCCc2ccc(OC)c(OC)c2)c(=O)c2cc3occc3n12` (stereo not given), the inhibition was 10.4% (inactive).

With `NC(=O)c1ccccc1N/C=C1\CCCCC1=O`, the inhibition is 10.2% (inactive).

Regarding `Cc1nc(SCc2ccccc2C)n[nH]1`, the inhibition is -7.66% (inactive).

For `C/C(=N\NC(=O)c1ccc(-c2ccccc2)cc1)C1C(=O)c2ccccc2C1=O`, the inhibition is -1.49% (inactive).

As to `CCN(CC)c1ccc2c(C)c(CN3CCOCC3)c(=O)oc2c1`, the inhibition was 7.04% (inactive).

`COC(=O)c1ccccc1NC(=O)Cn1c(-c2nonc2N)nc2ccccc21`: the inhibition is 0.73% (inactive).

As for `CCCC(=O)OCC(=O)Nc1ccc2c(c1)OCO2`, the inhibition was -0.89% (inactive).

As for `Cc1ccc(N2C(=O)CC(Sc3nc(-c4ccccc4)c4cc(Cl)ccc4n3)C2=O)c(C)c1` (stereo not given), the inhibition was 8.91% (inactive).

In the case of `O=C(CNC(=O)c1ccc(S(=O)(=O)N2CCCC2)cc1)N/N=C/c1ccc(Cl)cc1`, the inhibition is 3.87% (inactive).

For the compound `CCOC(=O)CSc1ccc(S(=O)(=O)N2CCCC2)cc1[N+](=O)[O-]`, the inhibition is -0.65% (inactive).

Take `O=C(O)c1ccc(NS(=O)(=O)c2ccc3c(c2)OCCO3)cc1`: the inhibition was 7.45% (inactive).

As to `CCOC(=O)C/C(C)=N\Nc1nc(-c2ccccc2)cs1`, the inhibition is 1.35% (inactive).

On to `Cc1cccc(-n2cc(CNCCc3nc(C)cc(C)n3)c(-c3cccc(F)c3)n2)c1`, for which the inhibition was 0.33% (inactive).

`Cc1ccc(OCC(=O)Nc2ccc(S(=O)(=O)Nc3ccccn3)cc2)cc1C`: the inhibition is -0.21% (inactive).

With `O=C1NC(=S)N/C1=C/c1cccc([N+](=O)[O-])c1`, the inhibition is 1.79% (inactive).

Regarding `Cc1cc(Oc2cc(N)cc([N+](=O)[O-])c2)ccc1Cl`, the inhibition is 4.69% (inactive).
